PTHR1 agonist – qHTS for PTHR1 Agonists: Primary Screen; Parathyroid hormone/parathyroid hormone-related peptide receptor (Homo sapiens), Q03431; HEK293 GP2 PTHR1 cells, GloSensor cAMP luminescence, 1 h; Potency, µM (highest dose often 115 µM), actives largely listed as activators; 410,000 tested, 0.075% active; also: nearly all actives have a fitted effect of over 55% in size
Target sequence (Q03431 whole entry, looked up): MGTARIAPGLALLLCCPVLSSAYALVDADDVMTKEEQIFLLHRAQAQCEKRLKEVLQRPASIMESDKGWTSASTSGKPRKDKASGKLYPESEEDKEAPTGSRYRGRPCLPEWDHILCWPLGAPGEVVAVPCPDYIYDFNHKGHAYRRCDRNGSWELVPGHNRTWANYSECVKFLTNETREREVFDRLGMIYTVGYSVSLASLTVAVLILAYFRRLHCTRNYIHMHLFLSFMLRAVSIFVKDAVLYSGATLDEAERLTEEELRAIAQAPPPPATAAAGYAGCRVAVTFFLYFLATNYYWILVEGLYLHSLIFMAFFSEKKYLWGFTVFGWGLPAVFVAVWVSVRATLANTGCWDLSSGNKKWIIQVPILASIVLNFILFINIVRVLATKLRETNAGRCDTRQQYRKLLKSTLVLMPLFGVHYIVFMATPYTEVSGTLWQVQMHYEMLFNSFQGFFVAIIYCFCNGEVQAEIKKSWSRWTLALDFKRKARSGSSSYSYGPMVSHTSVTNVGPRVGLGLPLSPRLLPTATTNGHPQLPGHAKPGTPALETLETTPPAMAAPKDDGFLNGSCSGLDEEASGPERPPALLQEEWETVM
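HEK-293-derived GP2 cells expressing PTHR1 and a GloSensor cAMP reporter, 3,000/well, plated overnight, given luciferin plus IBMX (each 0.5 mM as added) for 1 h at 37 °C, then compound for 1 h at 37 °C. Luminescence was read after 15 min at room temperature.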
HEK293 tox – qHTS of GLP-1 Receptor Inverse Agonists: Cytotox Screen; HEK293 cAMP-luciferase reporter cells, luminescence, 24 h; Potency, µM (series often up to 38.3 µM), hits mostly inhibitors; 410,000 tested, 0.13% active; AID 624418, 2012;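 also: loss of luciferase light is scored as toxicity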
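A 23 nL compound transfer followed 12 hours of cell culture at 37 deg C; exposure then lasted 24 hr. Luciferase assay detection reagent was dispensed and plates read for luminescence after a 12 min room-temperature wait.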
GLP-1R agonist – qHTS of GLP-1 Receptor Agonists; Glucagon-like peptide 1 receptor (Homo sapiens), P43220; HEK293 GLP-1R CRE-luciferase, luminescence, 4-6 h; cells express a hypersensitive GLP-1R form; Potency, µM (titrated, usually from 45.6 µM), actives largely listed as activators; 380,000 tested, 0.007% active
GLP1R inv ag – qHTS of GLP-1 Receptor Inverse Agonists (Inhibition Mode). Glucagon-like peptide 1 receptor (Homo sapiens), P43220. HEK293 GLP-1R CRE-luciferase, luminescence, 24 h; GLP-1R form is constitutively active. Potency, µM (top dose mostly 38.3 µM), usual class: inhibitors. 410,000 tested, 1.6% active; also: nearly all actives have a fitted effect of over 55% in size
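Luminescence readout: a drop in cAMP-driven luciferase signal flags inverse agonism at a constitutively active GLP-1R stably expressed in HEK293. Compound exposure lasted 24 hr at 37 deg C, 5% CO2.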
RGS4 inh – Inhibitors of Regulator of G Protein Signaling (RGS) 4: qHTS | Regulator of G-protein signaling 4 (Homo sapiens), P49798 | Transcreener GDP fluorescence polarization, RGS4-accelerated GTP hydrolysis | Potency, µM (highest dose often 114 µM), actives largely listed as inhibitors | 390,000 tested, 0.039% active; also: nearly all actives have a fitted effect of over 75% in size
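MLSMR compounds (23 nl, pin-transferred) preincubated 10 min at room temperature with a 500nM (2x) first reagent, then RGS4 at 900nM (2x) plus Transcreener GDP mix added; fluorescence polarization (620/688 nm) read before and after 90 min at 30 °C.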
Numbers stand for hits; - = inactive; ? = inconclusive; . = not tested or not shown; ! = repeats disagree; [ ] = another dose, or the depositor's remark. This is a sample that favours compounds with a hit; in the whole collection about 1.7% have one here. Calls follow the shape of the dose curve; as a rule, active = well fitted curve in the direction sought with a large enough effect; inconclusive = small, poorly fitted or top-dose-only effect, or another doubt; inactive = no such curve, though single readings can be large; an effect the other way counts as inactive or inconclusive.

SMILES	PTHR1 agonist	HEK293 tox	GLP-1R agonist	GLP1R inv ag	RGS4 inh
CC(C)c1ccc(-c2nn(-c3ccccc3)cc2C2C(C#N)=C(N)OC3=C2C(=O)CC(C)(C)C3)cc1 (stereo not given)	-	-	-	12.6µM	-
S=C(NCc1ccccc1)NCc1ccc(CNC(=S)NCc2ccccc2)cc1	-	-	-	-	-
O=C(Nc1cc(Cl)ccc1Cl)c1ccc2c(c1)N(Cc1cccc(Cl)c1)C(=O)c1ccccc1S2=O (stereo not given)	-	-	.	-	-
CC1CCN(c2ccc(-c3cccc(NC(=O)c4ccco4)c3)nn2)CC1	-	-	-	11.2µM	-
COc1ccc(/C=N/NC(=O)c2cc(C(C)(C)C)[nH]n2)cc1COc1ccc(F)cc1F	-	?	-	6.31µM	-
O=C(Nc1ccc2c(c1)OCO2)c1cc(C2CCCCN2C(=O)c2ccc3c(c2)CCO3)on1 (stereo not given)	-	-	-	10µM	.
Cc1ncc(C(O)c2ccc(N(C)C)cc2)n1Cc1ccccc1 (stereo not given)	-	-	-	-	.
CCN(C(=O)CSc1nc2ccccc2nc1Cc1ccc(F)cc1)c1cccc(C)c1	-	-	.	-	-
CCN(CC)S(=O)(=O)c1ccc(C(=O)NCC2(N3CCOCC3)CCCCC2)cc1	?	-	-	?	-
O[C@H]1C[C@H](c2ccc(Cl)cc2)N(CC2CCCCC2)C[C@@H]1n1cc(C2CC2)nn1	-	?	-	10µM	.
CCOc1ccc(C2c3[nH]c4ccccc4c3CCN2C(=O)Cc2cccc(OCC)c2OCC)cc1 (stereo not given)	-	-	.	6.3µM	-
CC(=O)Nc1ccc(-c2ccnc3c2CC(C)(C(=O)Nc2ccc(F)c(Cl)c2)O3)cc1 (stereo not given)	-	-	-	?	.
COCCN1CCC(CNCc2cn(-c3cc(C)ccc3C)nc2-c2ccccc2)C1 (stereo not given)	-	?	-	2.8µM	-
CCC(=O)N(Cc1cc(=O)[nH]c2ccccc12)c1ccccc1	-	-	-	-	-
CCCN(CCC)C(=O)Cc1coc2ccc3ccccc3c12	-	-	-	8.9µM	-
Cc1ccc(/C=C/c2nc3ccccc3[nH]2)cc1	-	-	.	2.51µM	-
CN(C)CCCN(C(=O)c1ccc(S(=O)(=O)N(C)Cc2ccccc2)cc1)c1nc2cc3c(cc2s1)OCO3	-	?	-	7.1µM	-
Cc1ccc(SCC(=O)Nc2ccccc2N2CCOCC2)cc1	-	-	-	7.9µM	-
O=C(Nc1ccc(F)c(F)c1)c1ccc(F)c(S(=O)(=O)N2CCC3(CC2)OCCO3)c1	-	-	-	3.5µM	-
O=C(Nc1ccc(F)c(Cl)c1)C1Cc2ccccc2CN1S(=O)(=O)c1ccc(F)cc1 (stereo not given)	-	-	.	10µM	-
CC(=O)c1cccc(NC(=O)CSc2nc(=O)n(Cc3ccco3)c3c2CCC3)c1	-	-	.	-	-
CC(C)(CC(=O)NCc1ccc(Cl)cc1Cl)CC1=NS(=O)(=O)c2ccccc2N1	-	?	-	8.9µM	-
COc1cccc(NC(=O)C(Cc2ccccc2)n2cccc2)c1 (stereo not given)	-	-	-	11µM	-
CN(C)CC(C(=O)c1ccccc1)c1ccccc1 (stereo not given)	-	8.91µM	-	-	?
CCOC(=O)c1ccccc1NC(=O)CN1C(=O)CC(c2ccccc2)Sc2ccccc21 (stereo not given)	-	-	-	10µM	-
SMILES	PTHR1 agonist	HEK293 tox	GLP-1R agonist	GLP1R inv ag	RGS4 inh
Cc1cc(N2CCN(C)CC2)nc2ccc(NC(=S)N3CCCCCC3)cc12	-	-	-	11.2µM	-
COc1ccc(CC(=O)N2CCc3c([nH]c4ccccc34)C2c2ccc(SC)cc2)cc1 (stereo not given)	-	-	.	?	-
O=c1oc2ccccc2c(O)c1Sc1ccc(Cl)cc1	-	-	-	-	-
CO/N=C(\C(=O)N[C@@H]1C(=O)N2C(C(=O)[O-])=C(C[n+]3cccc4c3CCCC4)CS[C@H]12)c1csc(N)n1	.	.	-	.	.
COCCCNC(=O)c1sc2nc(C)c(C(=O)Nc3ccc(C)cc3C)c(-c3ccc(Cl)cc3)c2c1N	-	-	.	?	-
Cc1ccc2nc(-c3ccc(C#N)cc3)c(Cc3ccccc3C(F)(F)F)n2c1	-	-	-	?	.
Cc1ccc(S(=O)(=O)N(C)c2ccc(OCC(=O)NCC3(N(C)C)CCCCC3)cc2)cc1	-	-	-	11µM	-
COc1ccc(-c2cccc(NC(=O)c3ccco3)c2)nn1	-	-	-	-	-
CN(C)C(CNC(=O)c1cc(S(=O)(=O)N(C)c2ccc(F)cc2)ccc1Cl)c1ccco1 (stereo not given)	-	-	-	?	-
COc1ccccc1N1CCN(C(=O)c2cnc(N3CCCCC3)c3ccccc23)CC1	-	?	.	3.5µM	-
Cc1ccc(CNc2oc(-c3ccco3)nc2S(=O)(=O)c2ccccc2)cc1	-	-	-	10µM	-
Cn1c(CCN2CCCCC2)nc2cc(NC(=O)COc3ccc(Cl)cc3)ccc21	-	?	-	?	-
CCC(C)c1ccccc1NC(=O)COC(=O)c1ccc2[nH]c3c(c2c1)CCCC3 (stereo not given)	-	-	-	5.62µM	-
Cc1cccc(OCC(=O)NCC(=O)N/N=C/c2cc(Br)cc(Br)c2O)c1	-	-	-	?	-
COc1cc(Cl)ccc1OC1(C)CCN(Cc2cccn2-c2nccs2)C1 (stereo not given)	-	-	-	?	.
Cc1cc(-c2csc3ncnc(N4CCN(C)CC4)c23)cc(C)c1C	-	-	-	?	-
CCC(=O)Nc1nc(CC(=O)Nc2ccccc2OC)cs1	-	-	-	-	-
Cc1ccc(S(=O)(=O)N2CCN(C(=O)CSc3ccc(F)cc3)CC2)cc1	-	-	-	-	-
C[C@@H]1CN([C@H](C)CO)C(=O)Cc2cc(NS(=O)(=O)c3ccc(Cl)cc3)ccc2O[C@H]1CN(C)Cc1ccc(C(F)(F)F)cc1	-	-	-	10µM	-
COc1ccc2nc(SCC(=O)c3c(C)[nH]c4ccccc34)nc(C)c2c1	-	-	-	-	?
CCCSc1ncc(Cl)c(C(=O)N(Cc2ccc(Cl)cc2)Cc2ccco2)n1	-	-	.	-	-
Cc1cc(S(=O)(=O)N2CCN(c3ccc(F)cc3)CC2)c(C)s1	-	-	-	10µM	-
COc1ccc(CCC(=O)OCc2csc(CC(=O)Nc3ccc(C)cc3)n2)cc1OC	-	-	-	-	-
COc1ccccc1NC(=O)c1cc2cc3ccc(OC)c(Cl)c3nc2s1	-	-	.	-	?
Cc1ccc(-n2nnc(-c3nsc(NC(=O)c4ccc(C)c(C)c4)n3)c2C)cc1	-	-	.	-	-
CSc1nc(N)c2ncn([C@@H]3O[C@H](COP(=O)(O)OP(=O)(O)O)C(O)[C@H]3O)c2n1 (stereo not given in full)	.	.	.	.	0.53µM
CCN(C(=O)CSc1nc2ccccc2nc1Cc1cccc(OC)c1)c1cccc(C)c1	-	-	.	11µM	-
COc1cc(OC)c(N(C)S(=O)(=O)c2cccc(C(=O)Nc3nnc(C4CC4)s3)c2)cc1Cl	-	-	-	-	-
COc1ccc(CN2C(=O)C(CC(=O)NC(c3ccccc3)c3ccccc3)CC(C(=O)N(C)C)=C2C)cc1 (stereo not given)	-	-	-	-	.
CN(C)CCNC(=O)c1ccc2c(=O)n(Cc3ccc(Cl)cc3)c(=S)[nH]c2c1	-	?	-	3.2µM	-

Screening results deposited in PubChem by National Center for Advancing Translational Sciences (NCATS).
